Data taken from PubChem BioAssay (NCI).
Where “and” joins values, the source holds several entries; their conditions need not be identical. Identical values can stand only once. About 83,000 compounds went through this panel and 20% of them were active in at least one assay; those are over-represented in the sample as a whole.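 Method: cells in 96-well plates; compound added at one concentration; 48 h incubation; percent growth measured; values under 10 scored active.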 Calls of active or inactive are those of the source.

tested on: MALME-3M melanoma; assay: NCI-60 one-dose screen, 48 h (100 = growth as untreated, 0 = no growth, -100 = all killed); conditions: 10 µM unless noted

Row | SMILES | growth
1 | CN1CCN(CCCN2c3ccccc3Sc3ccc(Cl)cc32)CC1 | 91.6% (inactive)
2 | Nc1ncc(-c2ccc3ncnc(N4CCc5ccc(Cl)cc54)c3c2)cc1C(F)(F)F | -0.57% (active)
3 | CC(C)(C)c1cc(NC(=O)Nc2ccc(-c3cn4c(n3)sc3cc(OCCN5CCOCC5)ccc34)cc2)no1 | 28.9% (inactive) and 20.2% (inactive)
4 | CC1(Cc2ccccc2)CC2=C(C(=O)O1)C(c1ccccc1)NC(=O)N2 (stereo not drawn) | 104% (inactive)
5 | COc1cc(C=O)ccc1Oc1ccc([N+](=O)[O-])cc1[N+](=O)[O-] | 114% (inactive)

tested on: MDA-MB-231 breast; assay: as above; conditions: 10 µM unless noted

Row | SMILES | growth
6 | COc1ccc(C/C(C)=C(/c2ccc(OCCN3CCCC3)cc2)c2ccc(OC(=O)NCc3ccccc3)cc2)cc1 | 101% (inactive)
7 | CCN(CC)CCOc1ccc(/C(=C(\Cl)c2ccccc2)c2ccccc2)cc1 | 1.62% (active) and 26.1% (inactive)
8 | Cc1ccc(/C=C2\COc3ccc(O)c(O)c3C2=O)cc1 | -24.8% (active)
9 | COc1ccc2c(c1)oc1c(C)c3c(c(C)c12)C(=O)N(Nc1ccccc1)C3=O | 105% (inactive)
10 | CCC(=C(c1ccc(OCCCN(C)C)cc1)c1ccc(OCCCN(C)C)cc1)c1ccc(Cl)cc1 | -85% (active)
11 | CCOC(=O)c1c(-c2ccc(C)cc2)c(C#N)c(=O)n(-c2cccc(C(F)(F)F)c2)c1N | 97.9% (inactive)
12 | S=c1nc(CS)[nH]c2ccccc12 | 82.8% (inactive)
13 | O=C(N/N=C/c1ccc(O)cc1O)c1cccc(Nc2ccnc(C(F)(F)F)c2)c1 | 41.3% (inactive)
14 | CCN(CC)CCCN1C(=O)c2c(c(C)c3c(oc4cc(OC)ccc43)c2C)C1=O | 96% (inactive)
15 | Cc1ccc(NC(=O)c2ccc(CN3CCN(C)CC3)cc2)cc1Nc1nccc(-c2cccnc2)n1 | 88.8% (inactive) and 81.3% (inactive)
16 | COc1cc(/C=C2/C=C(c3ccc(C(C)(C)C)cc3)N(CCc3ccc(S(N)(=O)=O)cc3)C2=O)cc(OC)c1OC | 60.1% (inactive)
17 | O=c1c(/C=C/c2ccco2)nnc2sc(Nc3ccc(Cl)cc3)nn12 | 96.4% (inactive)
18 | Nc1[nH]nc(Nc2ccccc2)c1-c1nc2ccccc2s1 | -17% (active)
19 | CCCCCCCCn1ccc2cc(NC(=O)CN3CCN(c4nc(C)cc(N5CCCCC5)n4)CC3)ccc21 | 85.7% (inactive)
20 | CC/C(=C(/c1ccc(O)cc1)c1ccc(OCCN2CCCCCC2)cc1)c1ccc(Cl)cc1 | 88.4% (inactive)
21 | C=C(C)[C@@H]1CC[C@]2(C(=O)N3CCN(C)CC3)CC[C@]3(C)[C@H](CC[C@@H]4[C@@]5(C)CC(CCCNC(C)=O)(CCCNC(C)=O)[C@H](OC(C)=O)C(C)(C)[C@@H]5CC[C@]43C)[C@@H]12 | 108% (inactive)
22 | CCN(c1cc(-c2ccc(CN3CCC(/C=C/S(=O)(=O)c4ccccc4)CC3)cc2)cc(C(=O)NCc2c(C)cc(C)[nH]c2=O)c1C)C1CCOCC1 | 67.3% (inactive)
23 | Nc1nc(N)c2c(n1)NC(c1ccc(Cl)cc1)CC(c1cccc(Nc3ccncc3)c1)=N2 (stereo not drawn) | 49.8% (inactive)
24 | C=C(c1ccc(C(=O)O)cc1)c1cc2c(cc1C)C(C)(C)CCC2(C)C | 69.6% (inactive) and 68.2% (inactive)
25 | O=C1OCC2=C1C(c1cccc([N+](=O)[O-])c1)c1cc3c(cc1N2CCO)CCC3 (stereo not drawn) | 30% (inactive)
26 | CCN(CC)/C([O-])=c1\cccc\c1=C1\N=C(c2ccccc2)N=C1[n+]1ccc(-c2ccccc2)cc1 | 100% (inactive)
27 | Cc1nc(-n2[nH]c(=O)ccc2=O)sc1N=Nc1ccccc1 | 102% (inactive)
28 | Cc1ccc(-c2nc3nc(-c4ccccc4)nc(N4CCCNCC4)c3o2)cc1 | -86.9% (active)
29 | O=C([C@H]1C[C@H]1c1ccc(S(F)(F)(F)(F)F)cc1)N1CCN(c2cc(Cl)ccc2C(F)(F)F)CC1 | 97.2% (inactive)
30 | OB(O)c1ccsc1-c1nc2ccc3[nH]ncc3c2c2c1CCCC2 | 70.3% (inactive)
31 | CC[C@]12CN3CCc4c([nH]c5ccccc45)[C@@](C(=O)OC)(c4cc5c(cc4OC)N(C)[C@H]4[C@@](O)(C(=O)OC)[C@H](OC(C)=O)[C@]6(CC)C=CCN7CC[C@]54[C@@H]76)CC(C3)[C@H]1O2 (stereo partly drawn) | -28.8% (active)
32 | COC(=O)N/N=C/c1c[n+]([O-])c2ccccc2[n+]1[O-] | 110% (inactive)
33 | Cn1ccnc1CN1CCSC(C(=O)Nc2ccccc2)C1 (stereo not drawn) | 104% (inactive)
